# Source: PubChem BioAssay
# HCMV antiviral: blocks human cytomegalovirus replication; activity change, negative = inhibition, % at 57.5 µM; actives 4.5% (n = 410,000); HFF cells, HCMV-luciferase reporter, 72 h; hits give low values; in the data active = activity change below about -60%; inconclusive = no clear call, values can overlap the other calls; inactive = above about -39%; note: % is set by controls: 0 for no effect and ±100 for the full control effect
#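 After 16 h attachment at 37C, HFF cells received test compound and HCMV-luciferase (1 PFU/cell); reporter luminescence read 72 h later, data normalized against buffer-only and known inhibitor Salinomycin.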
# Shiga inhibitor: Shiga toxin inhibition; Vero cells, Shiga toxin protein synthesis inhibition reporter; inhibition, % at 38.7 µM; actives 9.2% (n = 290,000); in the data active = inhibition mostly above about 28%, no sharp cut-off; inactive = mostly below about 43%; note: 0% is about no effect
# Pf growth 96h: inhibits malaria parasite growth, 96 h | P. falciparum luciferase reporter growth, 96 h | actives 6.9% (n = 320,000) | Potency, µM (series often up to 28.7 µM), without a hit: at the highest dose activity change, negative = inhibition, hits mostly inhibitors; note: potency is the fitted concentration of half-maximal effect; % is set by controls: 0 for no effect and ±100 for the full control effect
#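 Plates of compound plus infected erythrocytes (2% hematocrit, 0.05% parasitemia final) incubate 96 hours, 37 C, 5% CO2. Detection reagent added; reduced luminescence from the parasites' luciferase reporter flags inhibition.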
# Pf growth 48h: P. falciparum growth inhibition at 48 hours (one generation); Potency, µM (doses to about 28.7 µM), inactives show at the top dose activity change, negative = inhibition, hits mostly inhibitors; actives 5.9% (n = 310,000); P. falciparum luciferase growth in erythrocytes, 48 h; note: potency is the fitted concentration of half-maximal effect; % is set by controls: 0 for no effect and ±100 for the full control effect
#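 A one-generation exposure of luciferase-tagged malaria parasites in RPMI 1640/Albumax erythrocyte culture, 37 C and 5% CO2. Inhibition is inferred from decreased luminescence after adding detection reagent.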
# Cycloheximide cs: counter-screen hit for Shiga toxin inhibitors, cycloheximide; AID 2314; cell reporter, cycloheximide protein synthesis inhibition counterscreen; actives 12% (n = 300,000); max response, %; in the data active = max response mostly above about 13%, no sharp cut-off; inactive = mostly below about 14%; note: read at 38.3 µM for the half of the compounds with a filed dose; 0% is about no effect
# HCV inh: HCV inhibition | Huh7.5.1 HCVcc-Cre infection, luciferase reporter, 44 h | Potency, µM (series often up to 41.8 µM), inactives show top-dose activity change, negative = inhibition, actives largely listed as inhibitors | actives 3.4% (n = 340,000) | AID 651820; note: potency is the fitted concentration of half-maximal effect; % is set by controls: 0 for no effect and ±100 for the full control effect
#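 Infectious HCVcc-Cre (~0.5 moi) was added to cells just after compound, with cells seeded 4 h earlier at 1,000 per well. Luciferase activity after 44 h culture reported infection; substrate was incubated 15 min at room temperature before reading.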
# * = called active by the depositor; u = inconclusive; x = no result given; + = active, no number; [ ] = remark or other dose. Sampled rows, rich in hits. Any-hit rate of the full collection: about 21%. Unless noted, calls come from the whole dose curve; as a rule, active = well fitted inhibition curve with a large enough effect; inconclusive = small, poorly fitted or top-dose-only effect, or another doubt; inactive = no such curve, though single readings can be large or run the other way.
SMILES,HCMV antiviral,Shiga inhibitor,Pf growth 96h,Pf growth 48h,Cycloheximide cs,HCV inh
COc1cccc(NC(=O)Nc2ccc(C(C)(C)C)cc2)c1,-24,51*,32%,u,25*,u
COc1ccccc1N1CCN(c2ccnc3cc(Cl)ccc23)CC1,-63*,3,0.47µM*,u,-4,u
CC(C)c1cnc2c(c1SCc1ccc([N+](=O)[O-])cc1)c(=O)n(C)c(=O)n2C,-35,x,x,x,x,x
Cc1ccccc1OCc1nnc(SCC(=O)Nc2ccc3nc(SCC(=O)NC(C)(C)C)sc3c2)n1C,-18,-6,-8%[5.75 µM],u,-3,u
Cn1c(=O)c(C(=O)CN2CCCc3ccccc32)c(N)n(Cc2ccccc2)c1=O,-1,15,x,u,49*,-18%
O=C(CSc1nnc(-c2cccs2)o1)Nc1cccc(S(=O)(=O)N2CCCCC2)c1,9,-4,15µM*,u,-3,1%
C/C=C(\C)CN1CCC(Oc2cccc(C(=O)NCc3ccccn3)c2)CC1,-22,-4,-11%,-18%,5,7%
c1ccc(-c2cn3nc(-c4ccccc4)c(-c4ccccc4)nc3n2)cc1,-5,26,-1%,0%,3,-10%
CCOC(=O)c1c(C)nc2sc(C(=O)Nc3ccccc3)c(N)c2c1-c1ccc(OC)cc1,x,18,10%[5.75 µM],u,-4,6.3µM*
N#Cc1cn(CCCOc2ccccc2)c2ccccc12,-24,25,12%,-12%,17*,u
CCc1ccc(NC(=S)NC2CC3CCCC(C2)N3Cc2ccccc2)cc1 (centres undefined),u,11,u,6.6µM*,8,10µM*
CCc1ccc(/C=C/c2c([N+](=O)[O-])c(=O)n(C)c(=O)n2C)cc1,-98*,-3,38%,2.3µM*,12,u
COc1ccccc1-n1c(-c2ccccc2)c[n+]2c1CCc1ccccc1-2,-100*,-9,u,u,1,4µM*
Cn1c(=O)oc2cc(S(=O)(=O)Nc3ccc4c(c3)OCCO4)ccc21,-91*,42,7%,u,16,-5%
C/C(=N\OCc1nc2ccccc2c(=O)n1/N=C/c1cc([N+](=O)[O-])ccc1O)c1ccccc1,0,46*,u,u,18*,u
COc1ccc(Nc2c3c(c(C#N)c4nc5ccccc5n24)CCC3)cc1,-3,6,9.3µM*,u,8,-38%
COCCCNC(=O)Cn1c(=O)n(CCCCCC(=O)NCc2ccc3c(c2)OCO3)c(=O)c2sccc21,-33,-4,35%,u,-1,10%
Cc1nn(C2CCS(=O)(=O)C2)c(C)c1CN(C)C(=O)c1cccc(Cl)c1 (centres undefined),-5,x,12%,u,x,1%
O=C(N/N=C/c1ccc(Cl)cc1Cl)c1ccc(-n2cnnn2)cc1,0,x,-6%,-20%,x,u
COc1cc(CCN(C(C)=O)C2C(=O)Nc3ccccc3N=C2c2ccc3c(c2)OCO3)cc(OC)c1 (centres undefined),2,x,x,x,x,x
CCCCc1nc2cc(C(=O)N3CCCC(OCCC)C3)ccc2o1 (centres undefined),38,103*,-9%,7%,48*,5%
CCn1c(=O)n(CC)c2cc(N3CCCCC3)c(NC(=O)Nc3ccccc3Cl)cc21,-39,x,x,x,x,x
CN(C(=O)CN1CCN(c2cc(-c3ccc(-c4ccccc4)cc3)ncn2)CC1)c1ccccc1,-67*,x,x,x,x,x
c1ccc(Cn2nc(-c3ccccc3)nc2-c2ccccc2)cc1,70,52*,15%,79%,54*,4%
O=C(NC1CC(=O)N(c2ccccc2)C1)c1ccc(S(=O)(=O)N2CCCCC2)cc1 (centres undefined),23,x,x,x,x,x
SMILES,HCMV antiviral,Shiga inhibitor,Pf growth 96h,Pf growth 48h,Cycloheximide cs,HCV inh
CCOc1ccc(NC(=O)CNC(=O)c2ccc([N+](=O)[O-])cc2)cc1,-21,2,u,7%[5.75 µM],-1,-22%
S=C(NCCc1ccccn1)NC1CCCCC1,90,27*,0%,53%,42*,6%
CN(C)c1nc(-c2cccnc2)nc(-c2ccccc2)c1C#N,-35,-7,u,u,-1,-1%
Cc1cccc(-n2c(-c3cccc([N+](=O)[O-])c3)nc3nc4ccccc4nc32)c1,x,-3,u,-3%,-2,-2%
COCCNC(=O)C(=O)NCC(c1cccnc1)N1CCN(c2ccccc2)CC1 (centres undefined),-1,x,x,x,x,x
Cc1ccc(C2=NN(S(=O)(=O)c3ccccc3)C(c3ccccc3O)C2)cc1 (centres undefined),u,69*,u,u,20*,14µM*
O=C1N=C(N2CCOCC2)S/C1=C\c1cccs1,45,39*,1%,u,22*,u
COc1ccc2c(c1)S/C(=C\C(=O)c1ccncc1)N2C,40,110*,23%,80%,47*,-19%
COc1ccc(-n2c(Cc3cccn3C)nnc2SCC(=O)NCc2ccco2)cc1,-14,-6,0%,u,-2,-4%
O=C(Cn1cc(C(=O)C2CCCCC2)c2ccccc21)Nc1ccccc1Cl,-14,x,x,x,x,x
CCOC(=O)c1ccc(NC2c3ccccc3C(=O)N2c2ccccn2)cc1 (centres undefined),13,-4,10µM*,x,2,8%
Cc1ccc(C(=O)NNC(=O)COC(=O)COc2ccccc2C#N)cc1,115,x,-3%,-18%,x,-5%
CN(CC(=O)Nc1cccc(F)c1)C(=O)c1ccc2c(c1)CC(c1ccccc1)OC2=O (centres undefined),-19,x,u,u,x,u
COc1ccc(C2CC(c3ccccc3O)=NN2c2ccccc2)cc1 (centres undefined),17,x,x,x,x,-25%
COC[C@H]1CCCN1[C@@H]1CS(=O)(=O)N[C@H]1COCc1ccccc1,-7,x,x,x,x,x
C[C@H]1[C@H](c2ccccc2)Oc2cccc(NCCc3ccccc3)c2S(=O)(=O)N1Cc1cccc(F)c1,-34,x,x,x,x,x
COC(=O)CCC(=O)NC(=S)Nc1sc(C)c(C)c1C(N)=O,u,-4,35%,23%,-4,1%
COC(=O)C1=C(C)N(c2cccc(C)c2)C(=O)/C1=C\c1cccs1,-99*,-22,183%,u,8,u
O=C(Oc1coc(CSc2ncccn2)cc1=O)c1cccs1,83,22,u,-1%,16*,10%
O=C(Cn1ccn(-c2ccc(F)cc2)c(=O)c1=O)Nc1ccccc1C(F)(F)F,-30,x,x,x,x,x
COc1ccc2c(CC(=O)Nc3nccs3)coc2c1,99,77*,65%,1%,31*,6%
C(=N\Nc1nc2ccccc2s1)/c1cccs1,128,103*,7%,2%,50*,u
